The whole screen tested about 260,000 compounds, of which about 1,500 (0.58%) were called active. Roughly 5% stayed inconclusive and do not appear here.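 The calls were made as follows: active = inhibition above a set limit at one or more doses, reproduced on every date tested; inconclusive = results disagree between test dates, or hit never tested in dose response; inactive = the rest.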 Not all results are given here. Entries with a potency or affinity are not part of this list.
These compounds were tested against Virion infectivity factor (Human immunodeficiency virus type 1 group M subtype B (isolate BH10)) + Virion infectivity factor (Human immunodeficiency virus type 1 group M subtype B (isolate BRU/LAI)) + Virion infectivity factor (Human immunodeficiency virus type 1 group M subtype B (isolate PCV12)) + Virion infectivity factor (Human immunodeficiency virus type 1 group M subtype B (isolate HXB2)) + DNA dC->dU-editing enzyme APOBEC-3G (Homo sapiens) (UniProt P69720+P69721+P69722+P69723+Q9HC16) (assay: HIV-1 Vif–A3G interaction blockers – biochemical, TR-FRET, GST-Vif 1-94, biotin-A3G peptide, dose response retest, primary screen (AID 1117319;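 also: Vif residues 1-94 fused to GST binding biotinylated APOBEC3G peptide 110-148; 0% = full assay without inhibitor and 100% = GST in place of GST-Vif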)). Details: TR-FRET GST-Vif / biotin-A3G peptide binding; hits give high values.

inhibition, inactive:
CCN(CC(=O)Nc1c(F)cccc1F)C(=O)c1ccc2c(c1)OCCO2 8.86%
CCOc1ccc(CN(C)C(=O)CCc2ccc(S(=O)(=O)N3CCCCCC3)cc2)cc1 -5.71%
CNC(=O)c1c(NC(=O)CS(=O)(=O)c2ccccc2)sc(C)c1C 2.6%
OC1CCCN(C(=S)Nc2ccc(SC(F)F)cc2)C1 (stereo not drawn) 21.9%
Cc1ccc(NC(=O)CSc2nc(=O)n(CCN(C)C)c3c2CCCC3)cc1Cl -8.42%
COC(=O)c1cc2occc2n1CC(=O)N(C)C1CCCCC1 15.2%
CN1CCN(c2cc(N3CCc4ccccc4C3)c(F)cc2[N+](=O)[O-])CC1 -1.87%
COc1ccc(Br)c(C(=O)NNC(=O)c2ccc(NS(=O)(=O)c3cccs3)cc2)c1 2.76%
C(C#CCN1CCOCC1)#CCN1CCOCC1 5.57%
CCc1ccccc1Nc1nc(N)nc(CSc2nnnn2C)n1 0.07%
CSCCC(NC(=O)/C(=C\c1ccc(Cl)cc1)NC(=O)c1ccccc1)C(=O)O (stereo not drawn) 1.24%
COc1ccc(-n2c(C)c3c(OC)cccc(=O)c3c2C)cc1 32.9%
COc1cccc(=O)c2c(C)n(-c3cc(C)cc(C)c3)c(C)c12 21.8%
CCOc1ccccc1-c1cc(-c2ccccc2)nc2c1c(=O)n(C)c(=O)n2C -7.81%
CCOc1ccccc1C(c1c(C)n(C)n(-c2ccccc2)c1=O)c1c(C)n(C)n(-c2ccccc2)c1=O -1.18%
COc1ccc(CNC(=O)Cn2cnc3c(OCc4ccccc4)ncnc32)cc1 -3.17%
Cc1ccc(S(=O)(=O)Nc2ccccc2-c2ccccc2)cc1 -0.15%
Cc1ccc(S(=O)(=O)c2c(C)nn(C(C)(C)C)c2OC(=O)CC(C)C)cc1 -0.23%
CCN1CCN(C(=O)Cn2cnc3sc(C)c(S(=O)(=O)N4CCN(c5ncccn5)CC4)c3c2=O)CC1 6.94%
CN=c1scc(C)n1/N=C/c1cc(Br)c(O)c(OC)c1 17.7%
CCN=c1scc(-c2cccs2)n1/N=C/c1cc(OC)ccc1O 11.2%
COCCN=c1scc(-c2cccs2)n1/N=C(\C)c1ccco1 -4.46%
CN=c1scc(-c2ccccc2F)n1/N=C/c1ccc[nH]1 3.11%
CCOc1ccc(C(=O)NCC(C)C)cc1 1.08%
Cc1ccc(C)c(NC(=O)N2CCc3ccccc3C2)c1 -0.5%
Cc1cc(C)n(CC2CC(=O)N(c3ccc(Cl)cc3)C2=O)n1 (stereo not drawn) -0.66%
CC(=O)N1CCN(C(=O)c2ccc(Oc3ccccc3)cc2)CC1 -9.55%
Cc1ccc(N2C(=O)CN(Cc3sccc3C)C2=S)cc1C 8.31%
CC1C/C=C/C=C/C=C/C=C/C(O[C@@H]2O[C@H](C)[C@@H](O)[C@H](N)[C@@H]2O)CC2OC(O)(CC(O)CC3OC3/C=C/C(=O)O1)CC(O)C2C(=O)O (stereo partly drawn) -4.31%
COc1ccc(C(=O)O/N=C(\N)c2ccccc2)c(OC)c1 2.57%
O=C1NC2(CCCCC2)C(=O)N1Cc1cc(=O)n2ccsc2n1 -0.24%
CC(C(=O)NCc1ccc2c(c1)OCO2)c1ccc([N+](=O)[O-])cc1 (stereo not drawn) 6.03%
Nc1nc(SCc2ccccc2)c2[nH]cnc2n1 -9.37%
CNc1ncnc(Sc2nc(N)nc3nc[nH]c23)c1[N+](=O)[O-] 16.1%
CC1(C)C2C(Cl)(Cl)C2(C)c2ccccc2N1C=O (stereo not drawn) -2.3%
COc1ccc(-c2nc3ccccc3n2OC(C)C(=O)O)cc1 (stereo not drawn) -3.4%
COc1ccc(-c2nc3ccccc3n2OCC(=O)O)cc1 15.9%
Cn1[nH]c(C(F)(F)F)c(C=NCc2ccc(Cl)cc2)c1=O -4.02%
COc1cccc(-c2cc3c(=O)n(-c4ccccc4)c(=S)[nH]c3s2)c1 -16.9%
Cc1c(C)n2c3c(cccc13)CC2 3.05%
O=C(Nc1ccccc1)c1cccc(C(F)(F)F)c1 0.71%
O=C(c1ccccc1)c1ccc2nc(-c3ccco3)c(-c3ccco3)nc2c1 3.26%
CC(=O)c1ccc(NC(=O)c2cccc(NC(=O)c3ccccc3)c2)cc1 -13.5%
O=C(Nc1cccc(-c2nnc(-c3ccco3)o2)c1)c1ccccc1 -5.38%
O=C(Nc1ccc(N2CCOCC2)cc1)c1ccc2nc(-c3ccco3)c(-c3ccco3)nc2c1 10.5%
O=C(Nc1cccc(C(F)(F)F)c1)c1ccco1 -3.65%
COc1ccc2cc(C3=CC(=O)CC(C)(C)C3=O)ccc2c1 4.18%
Cc1cc(C)nc(-n2ncc3c2CCCC3=O)n1 -7.41%
COc1ccc([C@@H]2C[C@H]3[C@@H](CN2S(=O)(=O)c2ccccc2)C(=O)C[C@@H](c2ccccc2F)N3S(=O)(=O)c2ccc(C)cc2)cc1 -4.64%
CC1CCOC2(O1)C(=O)N(CN1CCN(c3cccc(Cl)c3)CC1)c1ccccc12 (stereo not drawn) 16.9%
Cc1ccc(Nc2nc(=O)[nH]nc2C)cc1 23.2%
COCCNC(C(=O)Nc1ccc([N+](=O)[O-])cc1Br)c1ccccc1 (stereo not drawn) -2.09%
Cc1noc(NS(=O)(=O)c2ccc(NC(=O)CCCOc3ccc(Cl)cc3Cl)cc2)c1C 2.83%
Cc1nnc(NC(=O)CSc2nnc(NC(=O)C(C)(C)C)s2)s1 22.2%
C=CCSc1nnc(NC(=O)CSc2ccccn2)s1 -2.29%
C#CCOCCOCCOCCNc1nc(N2CCN(C(=O)[C@H](Cc3ccc(O)cc3)n3cc([C@@H](N)C(C)CC)nn3)CC2)nc(N2CCN(C(=O)[C@H](CCCCN)n3cc([C@@H](N)CO)nn3)CC2)n1 (stereo partly drawn) -12.6%
O=C(COc1c(F)c(F)cc(F)c1F)NNC(=O)CC1CCS(=O)(=O)C1 (stereo not drawn) -4.18%
CC1CN(S(=O)(=O)c2cccc(C(=O)OCC(=O)NCc3ccccc3)c2)CC(C)O1 (stereo not drawn) -6.28%
Cc1ccc(N2C(=O)c3ccccc3C2C(=O)c2cc(C)ccc2O)cc1 (stereo not drawn) 30.2%
COc1ccc(N2C(=O)c3ccccc3NC2c2ccccc2O)cc1 (stereo not drawn) -3.39%
CC(=O)SC1CC(=O)N(c2ccc(C(C)(C)C)cc2)C1=O (stereo not drawn) -11.1%
O=C(NCCc1ccccc1)c1cc(-c2ccco2)on1 25.6%
O=C(NCc1ccccn1)c1ccc(=O)oc1 11.6%
O=C(NCCc1ccccc1)c1coc(=O)c(Br)c1 -22.2%
COc1ccc(C(=O)NCc2ccccn2)cc1 19.1%
O=C(NCCc1ccccc1)c1ccc2nccnc2c1 28.7%
CCc1nc2ccc(C(=O)NCCc3ccc(OC)c(OC)c3)cc2nc1CC 0.19%
O=C(NCc1ccccn1)c1ccc(NC(=O)c2ccco2)cc1 1.9%
COc1ccc(CCNC(=O)c2cc(-c3ccco3)on2)cc1OC -1.47%
CCN(Cc1ccc(NC(C)=O)cc1)CC1CCCN(CCc2cccc(OC)c2)C1 (stereo not drawn) 3.62%
O=C(Cn1nnc(-c2ccccc2Cl)n1)Nc1cccc(S(=O)(=O)N2CCCC2)c1 -4.6%
COC(=O)c1ccccc1NC(=O)Nc1ccc(Cl)cn1 -0.47%
CCc1nc2ccc(C(=O)NCc3ccccc3)cc2nc1CC 13.9%
O=C(NCc1ccccc1)c1ccc2nccnc2c1 -2.53%
CC(C(=O)N1CCN(c2ccc(Cl)cc2)CC1)c1ncc(C(F)(F)F)cc1Cl (stereo not drawn) -3.01%
Cc1ccc(S(=O)(=O)NCc2nnc(SCC(=O)Nc3cccc(C)c3C)n2C)cc1 -1.43%
NS(=O)(=O)c1ccc(NC(=O)NC2CCCCC2)cc1 1.56%
CSc1oc(-c2ccco2)nc1S(=O)(=O)c1ccc(Br)cc1 6.37%
CSc1oc(-c2ccco2)nc1S(=O)(=O)c1ccc(F)cc1 9.31%
Cc1ccc2nc3sc(C(=O)Nc4ccc(N5CCOCC5)cc4)c(N)c3cc2c1 12.2%
NC(=O)c1ccc(OCC(F)(F)F)nc1 -12.4%
O=C(NC(=S)N1CCN(c2ccc([N+](=O)[O-])cc2)CC1)c1ccccc1Cl 0.79%
C[C@@H]1CCCCO[C@H](CN(C)C(=O)Nc2cccc3ccccc23)[C@@H](C)CN([C@H](C)CO)C(=O)c2cc(N(C)C)ccc2O1 4.84%
Cc1c(/C=N/Nc2ccc(F)cc2)c(O)n(C)c(=O)c1C#N 12.3%
CC(=O)N=Cc1c(C)c(C#N)c(=O)n(C)c1O 6.56%
O=C(C1CCN(S(=O)(=O)c2ccc3c(c2)OCCO3)CC1)N1CCc2ccccc21 24.2%
CNS(=O)(=O)c1cc(O)c2c(S(=O)(=O)NC)cccc2c1 1.99%
Oc1ccc(Cl)cc1N=Nc1ccccc1 0.9%
COc1ccccc1C(=O)NCCC(=O)Nc1ccc(S(=O)(=O)N2CC(C)CC(C)C2)cc1 (stereo not drawn) -5.91%
CC(C)OC(=O)CSc1nnc(Cc2ccccc2)n1C 1.42%
Cc1cc([N+](=O)[O-])cc2ncccc12 22.2%
COc1ccc(OC)c(C2Nc3c(Cl)ccc(C(=O)O)c3C3C=CCC32)c1 (stereo not drawn) -11.5%
CC1(C)CC(=O)C2=C(C1)Nc1cc(C(=O)c3ccccc3)ccc1NC2c1ccccn1 (stereo not drawn) 1.75%
O=C(O)c1ccc2c(c1)C1C=CCC1C(c1cc3c(cc1Br)OCO3)N2 (stereo not drawn) -3.12%
Cc1ccc([N+](=O)[O-])cc1S(=O)(=O)Nc1ccccn1 11.9%
O=[N+]([O-])c1ccc(Cl)c2c1C1C=CCC1C(c1ccccn1)N2 (stereo not drawn) -2.51%
CN(C)C(=O)c1ccc2c(c1)C1C3CCC(C3)C1C(c1ccccc1)N2 (stereo not drawn) -2.04%
O=C(O)c1cc(-c2ccccn2)n[nH]1 -8.59%
